The target of this experiment is RPA (Rfa1-Rfa2-Rfa3) (Saccharomyces cerevisiae, UniProt P22336;P26754;P26755 1-621;1-273;1-122). Put plainly: EMSA; 10 nM RPA, 150 mM KCl; 20 mM Tris-HCl pH 7.5, 150 mM KCl (15 mM in Supp. Fig. 1b), 1 mM DTT, 100 ug/mL BSA, 5 nM ssDNA, 30 C 10 min; 4% native gel in 0.2x TBE; high values mean tight binding. Conditions: protein: recombinant; copies: 1;1;1; label: 5'-32P; ssDNA. Background: Mobility shift assays separate free from complexed probe on a gel.
Sequence of RPA (Rfa1-Rfa2-Rfa3) (P22336 whole entry, chain 1 of 3): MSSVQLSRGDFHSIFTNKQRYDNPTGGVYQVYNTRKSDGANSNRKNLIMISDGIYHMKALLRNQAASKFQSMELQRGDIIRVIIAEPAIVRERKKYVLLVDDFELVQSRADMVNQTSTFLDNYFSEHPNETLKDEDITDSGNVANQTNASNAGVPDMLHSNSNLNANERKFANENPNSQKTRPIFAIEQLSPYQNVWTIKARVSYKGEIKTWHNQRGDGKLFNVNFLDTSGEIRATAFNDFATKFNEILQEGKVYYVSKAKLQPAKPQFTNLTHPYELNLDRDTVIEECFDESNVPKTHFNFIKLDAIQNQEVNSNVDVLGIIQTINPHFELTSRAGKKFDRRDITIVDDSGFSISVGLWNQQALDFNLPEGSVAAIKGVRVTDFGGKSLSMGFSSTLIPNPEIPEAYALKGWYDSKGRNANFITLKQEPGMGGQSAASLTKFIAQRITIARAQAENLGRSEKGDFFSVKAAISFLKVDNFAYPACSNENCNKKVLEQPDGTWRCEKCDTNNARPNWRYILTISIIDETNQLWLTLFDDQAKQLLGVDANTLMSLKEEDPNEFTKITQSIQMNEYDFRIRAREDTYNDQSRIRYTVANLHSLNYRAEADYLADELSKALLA
Sequence of RPA (Rfa1-Rfa2-Rfa3) (P26754 whole entry, chain 2 of 3): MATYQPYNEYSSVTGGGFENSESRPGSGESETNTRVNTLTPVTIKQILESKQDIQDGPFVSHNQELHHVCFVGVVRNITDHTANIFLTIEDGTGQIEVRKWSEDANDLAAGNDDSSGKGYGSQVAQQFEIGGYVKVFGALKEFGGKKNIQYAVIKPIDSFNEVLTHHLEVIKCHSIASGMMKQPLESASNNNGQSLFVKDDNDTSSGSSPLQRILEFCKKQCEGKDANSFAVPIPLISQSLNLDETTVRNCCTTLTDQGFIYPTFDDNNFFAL
Sequence of RPA (Rfa1-Rfa2-Rfa3) (P26755 whole entry, chain 3 of 3): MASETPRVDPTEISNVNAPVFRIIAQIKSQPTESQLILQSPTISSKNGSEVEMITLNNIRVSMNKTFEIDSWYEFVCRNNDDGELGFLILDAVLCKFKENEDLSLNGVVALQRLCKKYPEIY
In the case of TTTTTTTTTT, the binding signal was 1.24 % bound.

As for TTTTTTTTTTTTTTTTTT, the binding signal is 39.7 % bound.

Consider TTTTTTTTTTTTTT, for which the binding signal is 3.33 ± 2.59 % bound.

(Values after paper PMC10313831, “ssDNA accessibility of Rad51 is regulated by orchestrating multiple RPA dynamics”.)
